# Test results: PubChem BioAssay (NCI)
# This is part of a sample that, as a whole, favours compounds with a hit. Of some 79,000 tested, about 15% had one in any assay. Unmarked numbers belong to inactive results. Active and inactive are the calls of the source. No stated cut-off is given here; in the data, active means growth inhibition above about 70%; inactive means the rest. Where a SMILES comes first, the peptide text is derived from it. [ ]: non-standard residue; d: D form. The star is where a group is joined. mTyr = N[CH](Cc1cccc(O)c1)C(=O)O; Cbz = O=C(OCc1ccccc1)*; OBn = c1ccc(CO*)cc1
# Assay: NCI Yeast Anticancer Drug Screen. Data for the rad50 strain (AID 155);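 further: 0% = growth of vehicle-only cultures of the same strain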
# Conditions: S. cerevisiae rad50 strain growth inhibition; at 5.0 µM (retest, dose inferred, filed as 0.5); stronger effect = higher value
# In short: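 Inhibition values express reduced yeast growth in compound-treated cultures relative to vehicle-treated controls.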
row,SMILES,growth inhibition
1,Cc1cc2c(cc1S(=O)(=O)O)C1C(C3C2C2(Cl)C(Cl)=C(Cl)C3(Cl)C2(Cl)Cl)C2(Cl)C(Cl)=C(Cl)C1(Cl)C2(Cl)Cl (centres undefined),1%
2,O=C1/C(=C/c2ccccc2)CNC/C1=C\c1ccccc1,-11%
3,Cc1ccc2c(c1)-c1cc(C)ccc1C2(O)c1ccccc1,3%
4,CCCc1cc2c(cc1COc1ccccc1C(=O)O)OCO2,-1%
5,O=C1OC(c2ccc3c(c2)OCO3)Sc2ccccc21 (centres undefined),11%
6,Cc1cc(NC(=S)SCc2ccc(Cl)cc2)ccc1F,5%
7,NC(=O)CC1CCC(c2ccccc2)CC1 (centres undefined),-1%
8,[O-]c1c2cc(-[n+]3c(-c4ccccc4)cc(-c4ccccc4)cc3-c3ccccc3)cc1CO[C@@H](c1ccccc1)[C@H](c1ccccc1)OCc1cccc(n1)CO[C@@H](c1ccccc1)[C@H](c1ccccc1)OC2,98% (active)
9,OCCN(CCO)c1cc(/C=C/c2ccnc3ccccc23)nc2ccccc12,7%
10,COC(=O)C(Cc1cccc(O)c1)NC(=O)C(CC(=O)OCc1ccccc1)NC(=O)OCc1ccccc1 (centres undefined) (Cbz-Asp(OBn)-[mTyr]-OMe; configuration not given here),-12%
11,COc1cc[c]([Sn]([c]2ccc(OC)cc2)([c]2ccc(OC)cc2)[c]2ccc(OC)cc2)cc1,1%
12,COC(=O)CCCCCOS(=O)(=O)c1ccc(C)cc1,1%
13,O=S(=O)(C#Cc1ccccc1)c1ccccc1,12%
14,N#CC1(C#N)C(C#N)(C#N)C12CCCCCC2,38%
15,CCOC(=O)/C(C)=N/Nc1cc(Cl)ccc1O,0%
16,N/C(CC(=O)NOC(=O)c1ccccc1)=N/OC(=O)c1ccccc1,55%
17,C/C(=N\NC(=S)N1CCC(C)CC1)c1ncccn1,-4%
18,Cc1ccc(S(=O)(=O)OCC(/C=N/NC(N)=O)OCOC(C)/C=N/NC(N)=O)cc1 (centres undefined),-2%
19,CN1COc2c(Cl)cc(Cl)cc2C1,-3%
20,c1ccc2cc3c(cc2c1)Nc1c2ccccc2nc2cccc-3c12,31%
21,CCCCN(CCCC)S(=O)(=O)c1ccccc1,3%
22,Cc1cccc(N2C(c3ccccc3)c3ccc(C)cc3NS2=O)c1 (centres undefined),2%
23,CN(C)c1ccc(/C=N/c2nc(-c3ccccc3)cs2)cc1,9%
24,O=C1c2ccccc2-c2nc3ncccc3cc21,27%

# Same assay, conditions: S. cerevisiae rad50 strain growth inhibition; at 50.0 µM (retest, dose inferred, filed as 5.0); stronger effect = higher value
row,SMILES,growth inhibition
1,CC(/C=N/NS(=O)(=O)c1ccc(C)cc1)=C(c1ccccc1)c1ccccc1,87% (active)
2,CCOC(=O)Cc1cc(=O)oc2c(CN3CCN(c4ccc(C)cc4)CC3)c(O)ccc12,55%
3,Clc1ccc(/C=N\Nc2c3ccccc3nc3ccccc23)cc1Cl,25%
4,CNC(=O)c1cc(NC(=O)c2ccc(C(=O)Nc3cc(C(=O)NC)cc(C4=NCCN4)c3)cc2)cc(C2=NCCN2)c1,-3%
5,O=P1(O)c2ccccc2CS(=O)(=O)Cc2ccccc21,31%
6,CC1=C(C(=O)NCc2ccccc2)C(c2ccccc2[N+](=O)[O-])C(C(=O)NCc2ccccc2)=C(C)N1,16%
7,Oc1ccc(C2CCCCC2)cc1,59%
8,CCN(CC)CCOc1cccc2c1C(=O)c1c(O)cccc1C2=O,72% (active)
9,CCN(CC)C1Oc2cc3c(cc2C(c2ccc(OC)cc2)C1C)OCO3 (centres undefined),96% (active)
10,COc1ccc(C2C3CCCC(C(c4ccc(OC)cc4)N2C)C32NC(=O)NC2=O)cc1 (centres undefined),98% (active)
11,Clc1ccc(SSc2ccc(Cl)cn2)nc1,69%
12,CN=c1sc2c(n1C)C(=O)c1ccccc1C2=O,48%
13,O=C(Nc1cccc(Cl)c1)OCCOC(=O)Nc1cccc(Cl)c1,99% (active)
14,O=[N+]([O-])c1ccc2c(c1)Cc1cc(Cl)ccc1-2,6%
15,Cc1c(-c2ccccc2)ccnc1/C=N/NC(=S)NCCc1ccccc1,77% (active)
16,O=C(O)CCC(=O)NCCNC(=O)CC(=O)O,-162%
17,Cc1cc2c(cc1S(=O)(=O)O)C1C(C3C2C2(Cl)C(Cl)=C(Cl)C3(Cl)C2(Cl)Cl)C2(Cl)C(Cl)=C(Cl)C1(Cl)C2(Cl)Cl (centres undefined),69%
18,O=C1/C(=C/c2ccccc2)CNC/C1=C\c1ccccc1,98% (active)
19,Cc1ccc2c(c1)-c1cc(C)ccc1C2(O)c1ccccc1,83% (active)
20,CCCc1cc2c(cc1COc1ccccc1C(=O)O)OCO2,49%

row,SMILES,growth inhibition
1,O=C1OC(c2ccc3c(c2)OCO3)Sc2ccccc21 (centres undefined),24%
2,Cc1cc(NC(=S)SCc2ccc(Cl)cc2)ccc1F,66%
3,NC(=O)CC1CCC(c2ccccc2)CC1 (centres undefined),-59%
4,[O-]c1c2cc(-[n+]3c(-c4ccccc4)cc(-c4ccccc4)cc3-c3ccccc3)cc1CO[C@@H](c1ccccc1)[C@H](c1ccccc1)OCc1cccc(n1)CO[C@@H](c1ccccc1)[C@H](c1ccccc1)OC2,96% (active)
5,OCCN(CCO)c1cc(/C=C/c2ccnc3ccccc23)nc2ccccc12,32%
6,COC(=O)C(Cc1cccc(O)c1)NC(=O)C(CC(=O)OCc1ccccc1)NC(=O)OCc1ccccc1 (centres undefined) (Cbz-Asp(OBn)-[mTyr]-OMe; configuration not given here),70% (active)
7,COc1cc[c]([Sn]([c]2ccc(OC)cc2)([c]2ccc(OC)cc2)[c]2ccc(OC)cc2)cc1,1%
8,COC(=O)CCCCCOS(=O)(=O)c1ccc(C)cc1,-5%
9,O=S(=O)(C#Cc1ccccc1)c1ccccc1,98% (active)
10,N#CC1(C#N)C(C#N)(C#N)C12CCCCCC2,97% (active)
11,CCOC(=O)/C(C)=N/Nc1cc(Cl)ccc1O,55%
12,N/C(CC(=O)NOC(=O)c1ccccc1)=N/OC(=O)c1ccccc1,99% (active)
13,C/C(=N\NC(=S)N1CCC(C)CC1)c1ncccn1,98% (active)
14,Cc1ccc(S(=O)(=O)OCC(/C=N/NC(N)=O)OCOC(C)/C=N/NC(N)=O)cc1 (centres undefined),-7%
15,CN1COc2c(Cl)cc(Cl)cc2C1,85% (active)
16,c1ccc2cc3c(cc2c1)Nc1c2ccccc2nc2cccc-3c12,70% (active)
17,CCCCN(CCCC)S(=O)(=O)c1ccccc1,27%
18,Cc1cccc(N2C(c3ccccc3)c3ccc(C)cc3NS2=O)c1 (centres undefined),-1%
19,CN(C)c1ccc(/C=N/c2nc(-c3ccccc3)cs2)cc1,90% (active)
20,O=C1c2ccccc2-c2nc3ncccc3cc21,93% (active)
